Nine compounds from PubChem BioAssay (Tox21) can be followed below.

Assay [1] can be described thus: qHTS RealTime-Glo MT Cell Viability Assay in HEK293 cells - 0 hour (AID 1224880). Also: top concentration of the series differs between compounds; nearly all actives have a fitted effect of over 45% in size. Put shortly: (§1)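 Viable HEK293 cells reduce a cell-permeant prosubstrate; the product diffuses out and is consumed by NanoLuc in the medium to give light. Compounds went in after a 5 h incubation and plates were read over the treatment course.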
Assay [2] can be described thus: A CellTox Green Cytotoxicity Assay to monitor cytotoxicity in HEK293 cells - 32 hour (AID 1224881). Also: nearly all actives have a fitted effect of over 40% in size. Also: potency is read from the fitted curve at half-maximal effect. Put shortly:
(§2)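 Fluorescence intensity, read at 0, 8, 16, 24, 32 and 40 h of compound treatment, reflected dye binding to DNA of dead HEK293 cells; compounds (23 nL, DMSO) were added 5 h after plating cells with reagent.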

Assay [3] is described as follows: A CellTox Green Cytotoxicity Assay to monitor cytotoxicity in HepG2 cells - 0 hour (AID 1224882). Also: nearly all actives have a fitted effect of over 35% in size. The method, boiled down:
(§3)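 Using 1536-well format, dye-containing HepG2 suspension was seeded, allowed 5 h at 37 C/5% CO2, dosed by pintool with compounds, positive and negative controls, and imaged for fluorescence across 40 h.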

Assay [4] is described as follows: A CellTox Green Cytotoxicity Assay to monitor cytotoxicity in HepG2 cells - 32 hour (AID 1224883). Also: nearly all actives have a fitted effect of over 50% in size. Also: potency is read from the fitted curve at half-maximal effect. Put shortly:
as §3

Assay [5] is described as follows: A CellTox Green Cytotoxicity Assay to monitor cytotoxicity in HEK293 cells - 8 hour (AID 1224884). Also: nearly all actives have a fitted effect of over 35% in size. The method, boiled down: as §2
Assay [6] is described as follows: qHTS RealTime-Glo MT Cell Viability Assay in HEK293 cells - 24 hour (AID 1224886). Also: nearly all actives have a fitted effect of over 50% in size. Also: potency is read from the fitted curve at half-maximal effect. The method, boiled down: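 Viability tracked continuously by luminescence as live cells reduce a prosubstrate for NanoLuc; HEK293 cells preincubated 5 h, compound-treated at 37 C, and read at 0, 8, 16, 24, 32 and 40 h.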
Background: In qHTS, concentration-response curves come from the screen itself.

Assay [7] is described as follows: qHTS RealTime-Glo MT Cell Viability Assay in HEK293 cells - 8 hour (AID 1224887). Also: top concentration of the series differs between compounds; nearly all actives have a fitted effect of over 50% in size. Put shortly:
as §1

Assay [8] in a line: A CellTox Green Cytotoxicity Assay to monitor cytotoxicity in HEK293 cells - 16 hour (AID 1224888). Also: nearly all actives have a fitted effect of over 35% in size. Put shortly: as §2
The nature of assay [9]: qHTS RealTime-Glo MT Cell Viability Assay in HepG2 cells - 0 hour (AID 1224889). Also: nearly all actives have a fitted effect of over 50% in size. Put shortly: (§4)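 Viability was tracked continuously by NanoLuc luminescence from prosubstrate reduced by living HepG2 cells, at successive time points over 40 h of compound exposure. Cells with reagent were preincubated 5 h at 37 °C before compound addition.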
A short description of assay [10]: A CellTox Green Cytotoxicity Assay to monitor cytotoxicity in HepG2 cells - 8 hour (AID 1224890). Also: nearly all actives have a fitted effect of over 45% in size. Put shortly:
as §3

Assay [11] can be described thus: qHTS assay to identify small molecule antagonists of the estrogen receptor alpha (ER-alpha) signaling pathway using the BG1 cell line in the presence of 0.1 nM 17-beta-estradiol - cell viability counter screen (AID 1259241). Also: nearly all actives have a fitted effect of over 40% in size. Also: potency is read from the fitted curve at half-maximal effect. Put shortly:
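Viability in VM7Luc4E2 cells after 22 hr compound exposure under 0.1 nM 17beta-estradiol stimulation, by CellTiter-Fluor.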

The nature of assay [12]: qHTS assay to identify small molecule antagonists of the androgen receptor (AR) signaling pathway using the MDA cell line in the presence of 0.5 nM R1881 - cell viability counter screen (AID 1259242). Also: nearly all actives have a fitted effect of over 45% in size. The method, boiled down: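 Viability of MDA-kb2 cells was multiplexed with the luciferase AR readout; after 16 hr with compounds and R1881 at 0.5 nM final, CellTiter-Fluor fluorescence was recorded.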

The nature of assay [13]: qHTS assay to identify small molecule HDAC inhibitors (AID 1259364).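 Also: wild-type HCT-116 cells with endogenous class I/II HDAC activity; top concentration of the series differs between compounds; nearly all actives have a fitted effect of over 45% in size.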 The method, boiled down:
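Read-out: luminescence of HDAC-Glo I/II reagent, 30 min RT, reflecting class I/II deacetylase activity in whole HCT-116 cells pre-exposed 2 h to DMSO-dissolved compounds.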

The nature of assay [14]: qHTS assay to identify small molecule agonists of the sonic hedgehog signaling (Shh) pathway - cell viability counter screen (AID 1259366). Also: nearly all actives have a fitted effect of over 50% in size. Also: potency is read from the fitted curve at half-maximal effect. Put shortly: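 Stable Gli1-Luc NIH/3T3 clone, 2,000 cells/well. Compound exposure 24hr at 37C. Read-out: CellTiter-Fluor fluorescence.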
The nature of assay [15]: qHTS assay to identify small molecule antagonists of the sonic hedgehog signaling (Shh) pathway - cell viability counter screen (AID 1259367). Also: nearly all actives have a fitted effect of over 55% in size. Also: potency is read from the fitted curve at half-maximal effect. Put shortly: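 After a 4 hr settling period, 3T3 Gli1-Luc cells were treated with DMSO-dissolved chemicals and conditioned medium, kept 24 hr at 37C in 5% CO2, and assayed for viability by CellTiter-Fluor fluorescence following 1 hr reagent incubation.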

Assay [16] deals with Androgen receptor (Homo sapiens) (UniProt P10275). The assay is described as follows: qHTS assay to identify small molecule antagonists of the androgen receptor (AR) signaling pathway using the MDA cell line in the presence of 0.5 nM R1881 (AID 1259243). Also: nearly all actives have a fitted effect of over 50% in size. The method, boiled down:
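Reporter cells cultured without CO2 receive test chemicals, then 0.5 nM R1881 final; after 16 hr at 37C, ONE-Glo is added and light output recorded.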

The target of assay [17] is Estrogen receptor (Homo sapiens) (UniProt P03372). Description: qHTS assay to identify small molecule antagonists of the estrogen receptor alpha (ER-alpha) signaling pathway using the BG1 cell line in the presence of 0.1 nM 17-beta-estradiol (AID 1259244). Also: nearly all actives have a fitted effect of over 50% in size. Also: potency is read from the fitted curve at half-maximal effect. The method, boiled down:
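Estradiol at 0.1 nM (final) stimulates the endogenous ER-alpha of VM7Luc4E2 cells carrying an ERE-driven luciferase; compounds are co-incubated 22 h at 37C and luciferase output quantified by luminescence.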

Assay [18] can be described thus: qHTS assay to identify small molecule HDAC inhibitors - cell viability counter screen (AID 1259365). The method, boiled down: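 Cytotoxicity was gauged in wild-type HCT-116 cells after a brief 2hr treatment with DMSO-dissolved compounds at 37C and 5% CO2, using CellTiter-Glo luminescence developed for 30min at room temperature.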
The nature of assay [19]: qHTS RealTime-Glo MT Cell Viability Assay in HepG2 cells - 16 hour (AID 1224885). Also: nearly all actives have a fitted effect of over 50% in size. The method, boiled down: as §4
The nature of assay [20]: qHTS assay to identify small molecule phospholipidosis (PLD) inducers (AID 1259344; active = well fitted curve in the direction sought with a large enough effect; an effect the other way counts as inactive or inconclusive). The method, boiled down:
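HepG2 cells grown on collagen I take up LipidTOX Red while exposed to compound for 24 h; after fixation they are imaged at 20x and pit metrics are extracted.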

Unmarked numbers belong to inactive results. Results filed as inconclusive are left out. Calls of active or inactive are those of the source. Unless noted, calls follow the shape of the dose curve; as a rule, active = well fitted curve in the direction sought with a large enough effect in the repeat runs; inconclusive = weak or mixed curves; inactive = no such curve, though single readings can be large; an effect the other way counts as inactive or inconclusive.

Chain of Estrogen receptor (Homo sapiens) (P03372 whole entry, looked up): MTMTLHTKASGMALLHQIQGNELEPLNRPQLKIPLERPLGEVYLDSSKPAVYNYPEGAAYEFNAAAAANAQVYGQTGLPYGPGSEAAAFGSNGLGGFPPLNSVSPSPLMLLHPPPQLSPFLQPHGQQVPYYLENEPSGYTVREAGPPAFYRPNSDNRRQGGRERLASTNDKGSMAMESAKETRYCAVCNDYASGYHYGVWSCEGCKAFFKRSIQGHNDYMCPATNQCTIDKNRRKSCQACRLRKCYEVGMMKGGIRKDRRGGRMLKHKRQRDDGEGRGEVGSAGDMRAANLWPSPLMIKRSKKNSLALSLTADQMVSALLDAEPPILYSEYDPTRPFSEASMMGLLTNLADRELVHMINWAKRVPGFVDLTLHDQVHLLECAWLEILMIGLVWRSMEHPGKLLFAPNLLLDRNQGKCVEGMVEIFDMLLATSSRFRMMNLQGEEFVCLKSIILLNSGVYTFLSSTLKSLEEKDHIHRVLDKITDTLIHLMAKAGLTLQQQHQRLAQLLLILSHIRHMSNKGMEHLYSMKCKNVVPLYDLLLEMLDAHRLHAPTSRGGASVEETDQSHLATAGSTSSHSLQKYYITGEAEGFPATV
Chain of Androgen receptor (Homo sapiens) (P10275 whole entry, looked up): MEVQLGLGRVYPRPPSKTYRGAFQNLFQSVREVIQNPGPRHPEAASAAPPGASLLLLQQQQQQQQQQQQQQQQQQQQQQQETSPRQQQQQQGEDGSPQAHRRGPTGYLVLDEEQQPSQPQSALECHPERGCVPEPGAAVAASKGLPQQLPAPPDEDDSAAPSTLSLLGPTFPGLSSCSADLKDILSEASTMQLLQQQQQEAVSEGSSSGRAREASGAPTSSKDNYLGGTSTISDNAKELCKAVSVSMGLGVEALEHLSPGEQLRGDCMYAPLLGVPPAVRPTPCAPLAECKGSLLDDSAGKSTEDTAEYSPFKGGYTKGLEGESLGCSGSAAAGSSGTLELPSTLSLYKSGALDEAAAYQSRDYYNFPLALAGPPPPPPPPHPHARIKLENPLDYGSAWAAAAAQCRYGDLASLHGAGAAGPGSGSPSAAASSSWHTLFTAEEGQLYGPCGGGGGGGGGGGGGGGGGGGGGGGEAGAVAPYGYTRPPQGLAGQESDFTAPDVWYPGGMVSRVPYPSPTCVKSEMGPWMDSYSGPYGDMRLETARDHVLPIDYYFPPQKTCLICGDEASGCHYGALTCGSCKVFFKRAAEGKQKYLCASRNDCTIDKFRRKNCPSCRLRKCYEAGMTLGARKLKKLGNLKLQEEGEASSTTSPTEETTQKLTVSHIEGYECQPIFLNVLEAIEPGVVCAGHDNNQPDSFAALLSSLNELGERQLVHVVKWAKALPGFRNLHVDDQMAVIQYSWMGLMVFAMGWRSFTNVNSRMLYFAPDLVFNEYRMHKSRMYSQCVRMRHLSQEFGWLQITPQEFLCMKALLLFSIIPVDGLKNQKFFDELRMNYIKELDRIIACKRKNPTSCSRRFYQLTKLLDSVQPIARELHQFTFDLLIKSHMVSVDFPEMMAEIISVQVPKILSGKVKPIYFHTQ

Turning to `Cc1c(-c2cccnc2)c2ccccc2n1CCCCC(=O)O`, the Potency result in assay [1], in [2], in assay [3], in [4], in [5] and in [6] was “inactive” each time. The Potency result in assay [7], in [8], in [9], in assay [10], in assay [11] and in assay [12] was “inactive” each time. Moreover, the Potency result in assay [13], in [14] and in assay [15] was “inactive” each time.

As for `Cc1nc(C)c(C)nc1C`, the Potency entry in assay [1], in [2], in assay [3], in assay [4], in [5] and in assay [6] was “inactive” in each case. Further, the Potency entry in assay [7], in [8], in [9], in [10], in assay [11] and in assay [16] was “inactive” in each case. In addition, the Potency result in assay [17], in [13], in assay [14] and in assay [15] was “inactive” throughout. Moreover, in [18], the compound was called inactive.

Turning to `COC(=O)/C=C/C(C)=C\C=C\C(C)=C\C=C\C=C(C)\C=C\C=C(C)\C=C\C(=O)O`, the Potency result in assay [1], in assay [2], in assay [3], in assay [4], in assay [6] and in [7] was “inactive” each time. Further, the Potency result in assay [8], in assay [9], in assay [10], in assay [11], in assay [12] and in assay [16] was “inactive” throughout. The Potency result in assay [17], in assay [14] and in [15] was “inactive” throughout. In addition, the compound was classed as inactive in assay [18].

In the case of `O=C(O)c1cccnc1Nc1cccc(C(F)(F)F)c1`, the Potency entry in assay [1], in assay [2], in [3], in [4], in assay [6] and in assay [7] was “inactive” in each case. In addition, the Potency result in [8], in assay [9], in [10], in assay [11], in assay [12] and in [17] was “inactive” in each case. Further, the Potency result in assay [20], in [14] and in assay [15] was “inactive” throughout. Moreover, the compound was classed as inactive in [19] and in [18].

On to `Clc1nc2ccccc2nc1Cl`, for which the Potency result in assay [1], in [2], in assay [3], in [4], in [7] and in [9] was “inactive” in each case. In addition, the Potency entry in [10], in [11], in [17], in [13] and in assay [14] was “inactive” each time. Besides, the compound was classed as inactive in [19] and in assay [18].

On to `CCCCCCCCCCCCSCCOCCO`, for which the Potency result in [1], in [2], in assay [3], in assay [4], in assay [6] and in assay [7] was “inactive” in each case. Besides, the Potency entry in assay [8], in assay [9], in assay [10], in assay [11], in [20] and in [13] was “inactive” each time. Moreover, the Potency result in assay [14] and in assay [15] was “inactive” in each case. The compound was classed as inactive in [19] and in assay [18].

On to `Cc1c(Cl)cccc1[N+](=O)[O-]`, for which the Potency result in [1], in assay [2], in assay [3], in [4], in assay [6] and in assay [7] was “inactive” throughout. The Potency result in [8], in [9], in assay [10], in [11], in assay [12] and in assay [13] was “inactive” in each case. Besides, the Potency result in assay [14] is “inactive”. In assay [18], the compound was classed as inactive.

On to `OCC(O)c1ccccc1` (stereo unspecified), for which the Potency entry in assay [1], in assay [2], in assay [3], in assay [4], in assay [6] and in [7] was “inactive” each time. Moreover, the Potency result in [8], in [9], in assay [10], in assay [11], in assay [12] and in [17] was “inactive” each time. The Potency result in [13], in assay [14] and in assay [15] was “inactive” in each case. Besides, the compound was called inactive in assay [19] and in assay [18].

Regarding `CC(C)C[C@H](NC(=O)[C@H](Cc1ccccc1)NC(=O)c1cnccn1)B(O)O`, the Potency entry in assay [1], in assay [3], in [5], in assay [7], in [9] and in assay [10] was “inactive” in each case. Besides, the Potency entry in assay [20] and in assay [13] was “inactive” in each case. For the same compound, the Potency in assay [2] is 190 nM (active); in assay [4] it was 23.9 nM (active); in assay [6], 75.6 nM (active); in [11], 266 nM (active); in assay [17], 59.6 nM (active); in [14], 1060 nM (active). Further, in assay [15], the Potency is 5310 nM (active). Also, the outcome in assay [18] was inactive.
